This is part of a sample that, as a whole, favours compounds with a hit. Of some 83,000 tested, about 20% had one in any assay.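 Activity criterion: percent growth below 10, measured after cells in 96-well plates were exposed to a single compound concentration for 48 hours.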 Active and inactive are the calls of the source.
Assays:
Experiment in all cases: NCI-60 one-dose screen, 48 h (100 = growth as untreated, 0 = no growth, -100 = all killed)
Details in all cases: 10 µM unless noted
T-47D breast = test system: T-47D breast
BT-549 breast = test system: BT-549 breast
MDA-MB-435 melanoma = test system: MDA-MB-435 melanoma
SW-620 colon = test system: SW-620 colon
MCF7 breast = test system: MCF7 breast
HCT-116 colon = test system: HCT-116 colon
HCC-2998 colon = test system: HCC-2998 colon
KM12 colon = test system: KM12 colon
MDA-MB-468 breast = test system: MDA-MB-468 breast

Measured: growth

N#Cc1c(-c2ccc(F)cc2)nc(SCc2ccccc2)nc1N1CCNCC1
active: T-47D breast -75.9% | BT-549 breast -97.4% | MDA-MB-435 melanoma -83.6% | SW-620 colon -78.7% | MCF7 breast -84.7% | HCT-116 colon -96.9% | HCC-2998 colon -64.6% | KM12 colon -84.3% | MDA-MB-468 breast -64.3%

COc1cc(CNC(=O)C[C@H](C)CCC=C(C)C)ccc1OCc1cn(-c2ccc(Cl)c(Cl)c2)nn1
inactive: T-47D breast 33.6% | BT-549 breast 71.7% | MDA-MB-435 melanoma 91.3% | SW-620 colon 29.9% | MCF7 breast 49.6% | HCT-116 colon 29.8% | HCC-2998 colon 93.5% | KM12 colon 82.7% | MDA-MB-468 breast 55%

C[C@H](NC(=O)c1ccc2c(-c3ccc(C(F)(F)F)cc3)cccc2c1)c1ccccn1
inactive: T-47D breast 18% | BT-549 breast 54.3% | MDA-MB-435 melanoma 56% | SW-620 colon 68.1% | MCF7 breast 26% | HCT-116 colon 35.4% | HCC-2998 colon 49.9% | KM12 colon 47.5%
active: MDA-MB-468 breast 7.67%

Nc1nn2c(-c3cc4cc(Br)ccc4oc3=O)ccnc2c1N=Nc1ccccc1
inactive: T-47D breast 29.6% | MDA-MB-435 melanoma 71.2% | SW-620 colon 50.7% | MCF7 breast 20% | HCC-2998 colon 30.2% | KM12 colon 26.1% | MDA-MB-468 breast 46.2%
active: BT-549 breast -45.3% | HCT-116 colon 3.34%

CCOc1ccc(-c2cc(-c3cc(C(C)C)c(O)cc3C)nn2-c2ccc(S(N)(=O)=O)cc2)cc1
inactive: T-47D breast 18.4% | SW-620 colon 33.3% | MCF7 breast 12% | HCT-116 colon 24%
active: BT-549 breast 3.59% | MDA-MB-435 melanoma -43.6% | HCC-2998 colon 4.6% | KM12 colon 7.96% | MDA-MB-468 breast -16.5%

Cc1nn(-c2ccccc2)c2nc(C)n(CC(=O)N/N=C/c3ccccc3O)c(=O)c12
inactive: T-47D breast 16.1% | BT-549 breast 37.2% | MDA-MB-435 melanoma 34.7% | SW-620 colon 18.9% | HCT-116 colon 24.6% | HCC-2998 colon 27.4% | KM12 colon 31%
active: MCF7 breast 7.8% | MDA-MB-468 breast -23.3%

Clc1ccc(-c2nc3ccc(-c4nnc(SCc5ccccc5)o4)cc3[nH]2)cc1
active: T-47D breast 7.8% | MCF7 breast 8.62% | HCT-116 colon 2.75%
inactive: BT-549 breast 58.7% | MDA-MB-435 melanoma 62.6% | SW-620 colon 12.9% | HCC-2998 colon 39.4% | KM12 colon 35.5% | MDA-MB-468 breast 11%

Cc1ccc2c(c1)/C(=C/C(=O)c1cc3ccccc3oc1=O)C(=O)N2
active: SW-620 colon -94.7% | MDA-MB-468 breast -69.3%
inactive: T-47D breast 72.8% | BT-549 breast 68.8% | MDA-MB-435 melanoma 75.5% | MCF7 breast 55.9% | HCT-116 colon 18.9% | HCC-2998 colon 106% | KM12 colon 86.9%

CCOc1ccc2[nH]c(=O)c(C(c3nnnn3CC3CCCO3)N3CCN(Cc4ccccc4)CC3)cc2c1 (configuration not stated)
inactive: T-47D breast 106% | BT-549 breast 81.7% | MDA-MB-435 melanoma 99.3% | SW-620 colon 98.8% | MCF7 breast 92.4% | HCT-116 colon 78% | HCC-2998 colon 122% | KM12 colon 101% | MDA-MB-468 breast 72.4%

COC(=O)CSC1=C(C)C(=O)C(OC)=C(OC)C1=O
inactive: T-47D breast 36.2% | BT-549 breast 79% | MDA-MB-435 melanoma 89.2% | SW-620 colon 84.5% | MCF7 breast 86.6% | HCT-116 colon 29.6% | HCC-2998 colon 120% | KM12 colon 93.5% | MDA-MB-468 breast 52%

C/C(=N/O)c1ccc(NC(=O)CSc2nnc(-c3ccc(-c4nc5ccc(Cl)cc5[nH]4)cc3)o2)cc1
inactive: T-47D breast 11.8% | BT-549 breast 14.2% | HCC-2998 colon 71.2% | MDA-MB-468 breast 64.9%
active: MDA-MB-435 melanoma -32.9% | SW-620 colon -54.9% | MCF7 breast 3.95% | HCT-116 colon 4.71% | KM12 colon 2.42%

Cc1ccc(C2CC(c3ccc(NC(=O)Nc4ccccc4)cc3)=NN2c2ccc(S(C)(=O)=O)cc2)cc1 (configuration not stated)
inactive: T-47D breast 11.9%
active: BT-549 breast -32.8% | MDA-MB-435 melanoma -7.07% | SW-620 colon -42.6% | MCF7 breast -34.3% | HCT-116 colon -36.5% | HCC-2998 colon -80.7% | KM12 colon -2.32% | MDA-MB-468 breast -1.05%

Cc1ccccc1NC(=O)c1cccc(NC(=O)CCl)c1
inactive: T-47D breast 74.8% | BT-549 breast 39.4% | MDA-MB-435 melanoma 72.7% | SW-620 colon 41.7% | MCF7 breast 19.2% | HCT-116 colon 27.3% | HCC-2998 colon 96.1% | KM12 colon 77.3%
active: MDA-MB-468 breast -0.88%
